# Assay results: the supplement of paper PMC10600219
# Where a name gives a salt, the structure may show the parent alone. Over roughly 2,800 compounds, “cell viability relative to vehicle” has its median near 0.98; the lowest 2% begin near 0.45. The full list was thinned out, with the lowest values kept by preference.
# Tested on: NCI-H2228 alectinib-DTP
# Assay: cell viability relative to vehicle (fraction of vehicle); NCI-H2228 is an ALK-positive lung cancer line and DTP means drug-tolerant persister; higher = less growth inhibition
# Settings: 100 nM; treatment time 6 days
# Method in brief: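 Values give cell viability as a fraction of vehicle-treated cells. Parental and drug-tolerant persister NCI-H2228 cells (persisters made with 1000 nM of a targeted drug for 13 days) were exposed in 384-well plates to the 3114-agent TargetMol anti-cancer compound library at 100 nM, with DMSO as vehicle. ATP was then read after 6 days by the CellTiter-Glo 3D Cell Viability Assay.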
row,Structure (SMILES),cell viability
1,CC(C)C[C@H](NC(=O)[C@@H](NC(=O)c1cccc(-c2ccccc2)n1)[C@@H](C)O)B(O)O [Delanzomib],0.301
2,CC(C)C[C@H](NC(=O)[C@H](Cc1ccccc1)NC(=O)c1cnccn1)B(O)O [Bortezomib],0.145
3,CC(C)C[C@H](NC(=O)[C@@H](O)[C@H](N)Cc1ccccc1)C(=O)O [Ubenimex],1.05
4,CNC(=O)[C@H](Cc1ccccc1)NC(=O)[C@H](CC(C)C)[C@H](CSc1cccs1)C(=O)NO [Batimastat],1.15
5,CC(C)C[C@H](NC(=O)[C@@H](O)[C@H](N)Cc1ccccc1)C(=O)O [Bestatin hydrochloride],1.12
6,CC(C(=O)Nc1cccc(/N=C/c2c(O)ccc3ccccc23)c1)c1ccccc1 (stereo not drawn) [Salermide],0.89
7,O=C(Nc1ccc(C(O)(C(F)(F)F)C(F)(F)F)cc1)c1ccccc1Cl,0.929
8,Cn1cc(-c2cnn3c(N)c(Br)c([C@H]4CCCNC4)nc23)cn1,0.907
9,C/C(=C1/C(=O)Nc2ccc(NC(N)=O)cc21)c1ccc[nH]1,1.02
10,CCN(CC)CCOc1ccc(Nc2ncc3cc(-c4c(Cl)cccc4Cl)c(=O)n(C)c3n2)cc1,0.445
11,CCN(CC)CCOc1ccc(Nc2nc(-c3ccccc3NC(=O)CCN3CCN(C)CC3)nc3ccccc23)cc1,1.16
12,CSc1cccc(Nc2ncc3cc(-c4c(Cl)cccc4Cl)c(=O)n(C)c3n2)c1,0.665
13,N#Cc1cc2cc(CN3CCC(Nc4ncnc5sc(CC(F)(F)F)cc45)CC3)ccc2[nH]1,1.04
14,COc1ccc(-c2nc(-c3cc(C(F)(F)F)cc(C(F)(F)F)c3)n(Cc3ccc(C(N)=O)cc3)c2-c2ccc(OC)cc2)cc1 [Apoptozole],0.817
15,COc1cc2ncnc(Nc3ccc(F)c(Cl)c3)c2cc1OCCCN1CCOCC1 [Gefitinib],0.881
16,COc1c(OCCCN2CCOCC2)ccc2c1N=C(NC(=O)c1cnc(N)nc1)N1CCN=C21 [Copanlisib],0.38
17,COc1cc2c(Oc3ccc(NC(=O)C4(C(=O)Nc5ccc(F)cc5)CC4)cc3F)ccnc2cc1OCCCN1CCOCC1 [Foretinib],0.882
18,Cc1cc(C)c(S(=O)(=O)N(CCc2cccc(Br)c2)Cc2ccc(-c3cccc(S(C)(=O)=O)c3)cc2)c(C)c1,1.12
19,N#C/C(=C/c1ccc(O)c(O)c1)C(=O)N1CCc2ccccc21 [Tyrphostin AG 528],1.03
20,COc1ccc(C=C(C#N)c2cccnc2)cc1OC,0.956
21,COc1ccc2c3n(c(=NC(=O)c4cccnc4)nc2c1OC)CCN3,0.447
22,CCc1nc2c(C)cc(N3CCN(CC(=O)N4CC(O)C4)CC3)cn2c1N(C)c1nc(-c2ccc(F)cc2)c(C#N)s1,1.02
23,COc1cc(N2CCC(N3CCN(C)CC3)CC2)ccc1Nc1ncc(Cl)c(Nc2ccccc2S(=O)(=O)C(C)C)n1,0.942
24,CN1CCN(Cc2ccc(Nc3ncc(Cl)c(Nc4ccccc4S(=O)(=O)N(C)C)n3)cc2)CC1,0.122
25,CNS(=O)(=O)c1ccccc1Nc1nc(Nc2ccc(N3CCN(C)CC3)cc2OC)ncc1Cl [ALK inhibitor 2],1

row,Structure (SMILES),cell viability
1,CC/C(=C(/c1ccc(O)cc1)c1ccc(OCCNC)cc1)c1ccccc1 [Endoxifen E-isomer hydrochloride],1.12
2,CN1C(N)=N[C@](C)(c2cc(NC(=O)c3ccc(F)cn3)ccc2F)CS1(=O)=O [Verubecestat],0.969
3,Cn1cc(CNCC2CCN(c3ncc(C(=O)NO)cn3)CC2)c2ccccc21 [Quisinostat],0.358
4,Cn1cc(C[C@@H](N)C(=O)O)c2ccccc21 [Indoximod],1.14
5,CN1CCc2c(c3ccccc3n2Cc2ccc(C(=O)NO)cc2)C1 [Tubastatin A HCl],0.892
6,CC(=O)OCC1=CO[C@@H](OC(=O)CC(C)C)[C@H]2C1=C[C@H](OC(=O)CC(C)(C)OC(C)=O)[C@]21CO1 [Acevaltrate],1.13
7,Cc1cc([N+](=O)[O-])c(NS(=O)(=O)c2cccc(C(=O)O)c2)cc1-c1cccnc1 [Alofanib],0.978
8,O=P(O)(O)O[C@H]1[C@H](OP(=O)(O)O)[C@@H](OP(=O)(O)O)[C@H](OP(=O)(O)O)[C@@H](OP(=O)(O)O)[C@H]1OP(=O)(O)O [Phytic acid],1.13
9,COC(=O)Nc1ccc(-c2nc(N3CCOCC3)c3cnn(C4CCN(C(=O)OC)CC4)c3n2)cc1,0.855
10,CCNC(=O)Nc1ccc(-c2nc(N3CCOC[C@@H]3C)c3c(n2)C(C)(C)S(=O)(=O)C3)cc1,0.508
11,CN(C)C1CCN(C(=O)c2ccc(NC(=O)Nc3ccc(-c4nc(N5CCOCC5)nc(N5CCOCC5)n4)cc3)cc2)CC1 [Gedatolisib],0.385
12,O=C(Nc1ncc([N+](=O)[O-])s1)c1ccccc1O [Tizoxanide],0.88
13,COC(=O)C[C@](O)(CCCC(C)(C)O)C(=O)O[C@@H]1C(OC)=C[C@]23CCCN2CCc2cc4c(cc2[C@H]13)OCO4 [Homoharringtonine],0.2
14,O=C(O)COc1ccc(Br)cc1/C=C1\SC(=S)N(Cc2cccnc2)C1=O [Skp2 Inhibitor C1],1.08
15,CC(C)=CCc1cc2c(cc1O)O[C@H](c1ccc(O)cc1)CC2=O [Bavachin],1.01
16,CC(C)(C)c1cc(NC(=O)Nc2ccc(Oc3ccnc4[nH]c(=O)cnc34)cc2F)n(-c2ccccc2)n1,1.12
17,O=C(/C=C/c1cccnc1)NCCCCC1CCN(C(=O)c2ccccc2)CC1,0.452
18,Nc1ccc(/C=C/C(=O)NCc2cc3cc(-c4ccc(C(=O)N5CCC(F)(F)CC5)cc4)cc(-c4ccc(F)cc4)c3o2)cn1,1.25
19,Nc1cc(F)ccc1NC(=O)c1ccc(CNC(=O)/C=C/c2cccnc2)cc1 [Chidamide],0.775
20,c1ccc(-c2oc3ncnc(NC[C@@H]4CCCO4)c3c2-c2ccccc2)cc1,1.06
21,COC1=CC(=O)c2ccccc2C1=O [2-Methoxynaphthoquinone],1.06
22,COc1ccc(-c2cc3c(C)nc(N)nc3n([C@H]3CC[C@H](OCCO)CC3)c2=O)cn1,0.398
23,CCn1c(=O)c(-c2cc[nH]n2)cc2c(C)nc(N)nc21 [Voxtalisib],0.86
24,COc1cccc(-c2cc(F)ccc2[C@H]2Cc3nc(N)nc(C)c3C(=O)N2)n1,0.502
25,CCCCCCCCCC(=O)CC(O)S(=O)(=O)O (stereo not drawn) [Sodium houttuyfonate],1.08

row,Structure (SMILES),cell viability
1,CC(=O)OC(C)(C)CCC(=O)[C@](C)(O)[C@H]1[C@H](O)C[C@@]2(C)[C@@H]3CC=C4[C@@H](C[C@H](O)[C@@H](O)C4(C)C)[C@]3(C)C(=O)C[C@]12C [Cucurbitacin IIA],1.07
2,Oc1ccc(C(c2c[nH]c3ccccc23)c2c[nH]c3ccccc23)cc1,1.08
3,C[C@@H]1O[C@@H](O[C@@H]2[C@H](O)[C@@H](O)[C@H](O[C@H]3CC[C@@]4(C)C(CC[C@]5(C)C4C=C[C@]46OC[C@@]7(CCC(C)(C)CC74)[C@@H](O)C[C@]65C)C3(C)C)O[C@@H]2CO[C@@H]2O[C@H](CO)[C@@H](O)[C@H](O)[C@H]2O)[C@H](O)[C@H](O)[C@H]1O (stereo partly drawn) [Saikosaponin C],0.993
4,COc1ccc(CC(=O)NC(/N=C(\NC#N)Nc2cccc3ncccc23)C(C)(C)C)cc1OC (stereo not drawn),0.985
5,Cc1ccc(NC(=S)NNc2c([N+](=O)[O-])cc(C(F)(F)F)cc2[N+](=O)[O-])cc1Cl,0.982
6,"COc1ccc(CCC(=O)O)cc1OC [3,4-Dimethoxyhydrocinnamic acid]",0.856
7,N#CN=C(NCCCCCCOc1ccc(Cl)cc1)Nc1ccncc1,0.165
8,N=C(NCCCCCCNC(=N)NC(=N)Nc1ccc(Cl)cc1)NC(=N)Nc1ccc(Cl)cc1 [Chlorhexidine],1.17
9,N=C(NCCCCCCNC(=N)NC(=N)Nc1ccc(Cl)cc1)NC(=N)Nc1ccc(Cl)cc1 [Chlorhexidine hydrochloride],1.02
10,C[C@@H]1CC[C@]2(C(=O)O)CC[C@]3(C)C(=CC[C@@H]4[C@@]5(C)CC[C@H](O)[C@@](C)(CO)[C@@H]5CC[C@]43C)[C@@H]2[C@]1(C)O [Rutundic acid],1.02
11,CCN(CC)CC(O)CNc1ccc(NCC2CO2)c2c1C(=O)c1ccccc1C2=O (stereo not drawn),0.831
12,O=C(NCCCn1ccnc1)c1cc(-c2ccco2)on1,1.03
13,C[C@H](CC(=O)C[C@@H](C)[C@H]1C[C@H](O)[C@@]2(C)C3=C(C(=O)C[C@]12C)[C@@]1(C)CCC(=O)C(C)(C)[C@@H]1C[C@@H]3O)C(=O)O [Ganoderic acid A],1.03
14,CNC(=O)Nc1cc(Oc2cncc(C)c2)c(-c2ccc(OCC(C)(C)O)nc2)cn1,0.91
15,COc1cc2cc(Oc3ccc4ccc(=O)oc4c3)c(=O)oc2cc1O [Daphnoretin],1.11
16,COCC[n+]1c2c(n(Cc3cnccn3)c1C)C(=O)c1ccccc1C2=O,0.0756
17,CC(C)(NS(=O)(=O)c1ccc2c(Cl)cnc(N=C(N)N)c2c1)C(=O)O,1.04
18,CCC(=O)N1CCOc2c(cc(-c3ccc(OC)c(OC)c3)cc2OC[C@H]2CCCN(C)C2)C1 [I-CBP112 hydrochloride],0.963
19,Cc1cc(N2C[C@@H](C)N[C@@H](C)C2)ncc1-c1ccc(-c2nc3c(ccn3C)c(=O)[nH]2)cc1,0.757
20,CCCC(C)NC(=O)c1ccc(Cl)c(Cl)c1 (stereo not drawn),1.07
21,CC(C)C[C@H](NC(=O)CNC(=O)c1cc(Cl)ccc1Cl)B(O)O [Ixazomib],0.28
22,C[C@H](NC(=O)CNC(=O)c1cccc(Cl)c1)c1ccccc1,0.957
23,CC(C)C[C@H](NC(=O)CNC(=O)c1cc(Cl)ccc1Cl)B1OC(=O)C(CC(=O)O)(CC(=O)O)O1,0.342
